In the library only some 3.2% were active in any assay of this set; here they are far more common.
MEKK3 PB1 HTS: modulators of MEKK3-MEK5 PB1 binding, primary screen, biochemical, wildtype MEKK3, multiplex bead flow cytometry, Alexa488-MEK5 | 290,000 compounds, 1.4% hits | bead-based flow cytometry, Alexa488-MEK5 binding to MEKK3; actives lie on both sides; 0 = blocked by unlabeled MEK5, 100 = vehicle | Mitogen-activated protein kinase kinase kinase 3 (Homo sapiens), Q99759 | binding response (% of control), % at 10 µM;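 active = binding response more than 3 SD above or below the average of its plate-row segment, actives on both sides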;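 note: Alexa488 bead fluorescence after subtracting the streptavidin-only scavenger bead signal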
SKN-1 block: suppressors of acrylamide-induced Pgst-4::GFP reporter in worms, primary screen, SKN-1 inhibitor project, whole organism, uHTS, GFP/RFP fluorescence ratio, strain VP596. C. elegans VP596 Pgst-4::GFP/RFP ratio, 24 h. inhibition, % at 21.8 µM. 360,000 compounds, 0.49% hits;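 active = interference check ratio from 0.5 to 1.5 plus GFP to RFP signal ratio inhibition reaching or exceeding a fixed threshold, cut at about 30% in these data, passing the limit was not always enough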
MEKK2 mut-MEK5: MEK5 binding signal on mutant MEKK2 PB1, primary screen, biochemical, multiplex bead flow cytometry, Alexa488-MEK5; Alexa488-MEK5 binding to MEKK2 mutant; percent response, % at 10 µM; 290,000 compounds, 0.35% hits; in the data active = percent response above about 24%, passing the limit was not always enough
MEKK2wt PB1 HTS: modulators of MEK5 binding to wildtype MEKK2, primary screen, biochemical, multiplex bead flow cytometry, Alexa488-MEK5 | binding response (% of control), % at 10 µM | Mitogen-activated protein kinase kinase kinase 2 (Homo sapiens), Q9Y2U5 | Alexa488-MEK5 binding to MEKK2 WT; actives lie on both sides | AID 1531, 2009 | 290,000 compounds, 1.1% hits; in the data active = binding response below about 67% or above about 130%
CendR NRP1 mod: modulators of CendR peptide binding to NRP-1, primary screen, biochemical, fluorescence polarization, uHTS; FAM-RPARPAR peptide binding to NRP-1; inhibition, % at 25 µM; 360,000 compounds, 0.85% hits; AID 602438, 2012;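 active = inhibition or corrected inhibition above about 18%, plus a signal ratio from 0.5 to 1.5, limit read from the data, passing the limit was not always enough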
Target sequence (O14786 whole entry, looked up): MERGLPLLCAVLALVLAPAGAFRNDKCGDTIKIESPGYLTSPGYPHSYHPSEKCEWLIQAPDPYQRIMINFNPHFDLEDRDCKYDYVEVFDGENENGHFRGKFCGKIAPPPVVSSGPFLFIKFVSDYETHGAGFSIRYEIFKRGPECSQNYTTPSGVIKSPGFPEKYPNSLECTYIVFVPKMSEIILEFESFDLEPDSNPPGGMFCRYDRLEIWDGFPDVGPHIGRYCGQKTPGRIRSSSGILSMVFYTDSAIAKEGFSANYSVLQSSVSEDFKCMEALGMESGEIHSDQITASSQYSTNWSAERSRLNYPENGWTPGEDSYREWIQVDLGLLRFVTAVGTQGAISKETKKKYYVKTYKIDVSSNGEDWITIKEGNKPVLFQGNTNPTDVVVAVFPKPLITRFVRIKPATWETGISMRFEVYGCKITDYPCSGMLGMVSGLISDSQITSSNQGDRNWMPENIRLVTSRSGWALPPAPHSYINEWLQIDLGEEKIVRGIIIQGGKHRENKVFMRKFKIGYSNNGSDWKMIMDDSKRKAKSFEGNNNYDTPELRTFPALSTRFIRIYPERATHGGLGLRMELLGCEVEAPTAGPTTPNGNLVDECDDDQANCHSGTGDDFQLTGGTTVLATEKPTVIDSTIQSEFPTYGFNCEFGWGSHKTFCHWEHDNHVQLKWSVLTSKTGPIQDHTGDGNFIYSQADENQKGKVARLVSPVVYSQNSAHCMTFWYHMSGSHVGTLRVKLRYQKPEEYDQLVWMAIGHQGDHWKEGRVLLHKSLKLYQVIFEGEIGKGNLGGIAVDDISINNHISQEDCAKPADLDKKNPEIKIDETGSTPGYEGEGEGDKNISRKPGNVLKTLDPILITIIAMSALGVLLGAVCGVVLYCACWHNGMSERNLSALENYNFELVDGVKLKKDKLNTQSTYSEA
MEKK2wt confirm: modulators of MEK5 binding to wildtype MEKK2, confirmation, biochemical, single concentration, multiplex bead flow cytometry. Alexa488-MEK5 binding to MEKK2 WT; actives lie on both sides. 5,900 compounds, 2.4% hits. shares compounds with MEKK3 PB1 HTS. binding response (% of control), % at 10 µM; in the data active = binding response below about 16% or above about 210%; inactive = in between
MEKK2mut confirm: mutant MEKK2 PB1-MEK5 binding signal retest – biochemical, single concentration, multiplex bead flow cytometry, confirmation. AID 1893, 2009. shares compounds with MEKK3 PB1 HTS. 5,900 compounds, 2% hits. percent response, % at 10 µM. Alexa488-MEK5 binding to MEKK2 mutant; in the data active = percent response mostly above about 71%, no sharp cut-off; inactive = mostly below about 38%;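 note: higher means compound restores mutant binding toward wildtype level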
MEKK3-MEK5 inh: MEKK3 wild-type PB1 binding to MEK5, inhibitors, confirmation, biochemical, bead multiplex flow cytometry, single concentration, wildtype; shares compounds with MEKK3 PB1 HTS; Alexa488-MEK5 binding to MEKK3; stronger effect = lower value; binding response (% of control), % at 10 µM; 5,900 compounds, 1.8% hits; AID 1894, 2009;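 active = binding response below 72% of control, or above a set upper limit, though filed actives all read lower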;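 note: 100% = DMSO only wells and 0% = binding blocked by excess unlabeled MEK5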
* = called active by the depositor; / = no result shown; ! = a repeat was not active; [ ] = another dose, or the depositor's remark.

SMILES | MEKK3 PB1 HTS | SKN-1 block | MEKK2 mut-MEK5 | MEKK2wt PB1 HTS | CendR NRP1 mod | MEKK2wt confirm | MEKK2mut confirm | MEKK3-MEK5 inh
O=C(CCc1nc2ccccc2c(=O)[nH]1)NNC(=O)c1ccc(F)cc1 | / | 5 | / | / | 15 | / | / | /
CC(=O)Nc1cc(NC(C)=O)ncn1 | 48*[inhibitor] | 0 | 9 | 57 | 1 | 99 | -6 | 100
CC(=O)Nc1ccc(S(=O)(=O)N[C@@H](C)C(=O)OCc2ccc(Cl)cc2)cc1 | 144* | -5 | 0 | 107 | 1 | 107 | 0 | 102
O=C1c2ccccc2C(=O)N1OCCOCCOCCON1C(=O)c2ccccc2C1=O | 82 | -3 | -3 | 85 | -2 | / | / | /
O=C(Nc1cccc([N+](=O)[O-])c1)c1ccncc1 | 141* | 5 | -1 | 101 | 22 | 98 | -5 | 100
C#CCOCCOCCOCCNc1nc(N2CCOCC2)nc(N2CCN(C(=O)[C@H]([C@@H](C)CC)n3cc([C@@H](N)CO)nn3)CC2)n1 | 107 | 27 | 8 | 106 | -2 | / | / | /
CCN1CCCC1CNc1ncnc2c1[nH]c1ccc(Cl)cc12 (stereo not drawn) | 101 | 13 | 35* | 125 | 6 | 119 | 4 | 90
O=C(/C=N/O)NCc1ccncc1 | 123* | 21 | 15 | 125 | -9 | 96 | -1 | 98
Cc1ccc(CNC(=O)C(=O)NCC(c2ccco2)N2CCOCC2)cc1 (stereo not drawn) | 129* | -11 | 0 | 102 | -1 | 103 | -3 | 98
Cc1cc(Br)cn2c(Cc3ccccc3)c(-c3ccccc3)nc12 | / | 11 | / | / | -6 | / | / | /
O=C(NCN1CCN(c2ccccc2F)CC1)c1ccccc1 | 100 | -9 | 1 | 101 | -7 | / | / | /
O=C(CN1CCN(Cc2ccc3c(c2)OCO3)CC1)N1CCc2[nH]c3ccc(F)cc3c2C1 | 110 | 12 | 32* | 129 | 34* | 118 | 9 | 105
CC(C)c1ccc(NC(=O)C2CCCCN2S(=O)(=O)c2ccccc2)cc1 (stereo not drawn) | / | -7 | / | / | 4 | / | / | /
Cc1ccc(S(=O)(=O)N(CCCc2c(C)nc[nH]c2=O)c2ccccc2)cc1 | / | 3 | / | / | 11 | / | / | /
COc1ccc(C(C)(NC(C)=O)c2nc(-c3cccc(F)c3)cs2)cc1 (stereo not drawn) | / | -6 | / | / | 1 | / | / | /
O=C1S/C(=C\c2ccc(O)c([N+](=O)[O-])c2)C(=O)N1c1ccccc1Cl | 74*[inhibitor] | -1 | -8 | 81 | -6 | 102 | 1 | 103
Cc1c(Cl)c([N+](=O)[O-])nn1CCCC(=O)N(Cc1ccccc1)Cc1ccccc1 | 141* | 5 | 0 | 108 | -9 | 88 | -8 | 89
O=C(Cn1nc(CNc2ccc(Br)cc2)[n+]2c1CCCCC2)c1ccc([N+](=O)[O-])cc1 | 103 | 5 | 33 | 146* | -4 | 132 | 19 | 96
COc1ccc(NC(=O)C2CC(=O)N(c3ccccc3F)C2)cc1S(=O)(=O)N1CCCCC1 (stereo not drawn) | / | 0 | / | / | 4 | / | / | /
COc1ccc(-c2nsc(SCC(=O)NCC3CCCO3)n2)cc1 (stereo not drawn) | 73*[inhibitor] | 0 | -3 | 81 | -2 | 100 | 1 | 101

Screening results (PubChem BioAssay)
